D1 antagonist = human D1 dopamine receptor antagonism; actives 3.2% (n = 360,000); HEK293 TREx D1 cells, calcium flux, dopamine EC80; active compounds read low; P21728; activity change, negative = inhibition, % at 10 µM; in the data active means activity change below about -30%; further: on the % scale 0 is the no-effect control and ±100 the full control effect
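HEK293 T-REx cells expressing inducible, force-coupled D1 receptor; no-wash Ca dye, 30–90 min RT. Cmpd → 180 s read at 1 Hz → EC80 DA → 180 s read.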
TRHR agonist = activates the human TRH receptor; P34981; activation, % at 2 µM; TRHR cells, calcium flux fluo-8, FDSS agonist mode; actives 0.18% (n = 360,000); AID 493084; further: 0% is about no effect
Target sequence (P34981 whole entry, looked up): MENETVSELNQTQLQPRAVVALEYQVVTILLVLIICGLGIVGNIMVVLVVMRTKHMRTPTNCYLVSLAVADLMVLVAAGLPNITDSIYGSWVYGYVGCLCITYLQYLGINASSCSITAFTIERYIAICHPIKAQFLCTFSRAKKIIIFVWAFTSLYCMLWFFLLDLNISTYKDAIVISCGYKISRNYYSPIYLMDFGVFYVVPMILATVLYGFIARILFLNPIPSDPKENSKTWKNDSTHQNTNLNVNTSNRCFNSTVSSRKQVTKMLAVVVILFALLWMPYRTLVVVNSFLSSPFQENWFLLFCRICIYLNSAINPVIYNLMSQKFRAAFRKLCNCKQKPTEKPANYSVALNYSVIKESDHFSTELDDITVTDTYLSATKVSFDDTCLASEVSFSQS
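Steps: seed TRHR cells overnight; add fluo-8 no-wash Ca dye, RT 30 min–1.5 h; record 10 s baseline; pin-transfer compounds; monitor fluorescence 1 cycle/s for the agonist window. Calcium increases flag candidate agonists.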
TRHR PAM = allosteric enhancers of human TRH receptor; P34981; TRHR cells, fluo-8 calcium fluorescence, EC20 TRH enhancement; enhancement, % at 2 µM; actives 0.66% (n = 360,000); AID 493056; in the data active means enhancement above about 30%; further: 0% is about no effect
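TRHR-expressing cells loaded with fluo-8 calcium dye were read kinetically (ex 480/em 530) during compound addition, then stimulated with an EC20 of TRH (10 nM final). Enhancement of the Gq-mediated intracellular calcium response was scored.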
D1 PAM = enhances dopamine response at the human D1 receptor. P21728. HEK293 TREx D1 cells, calcium flux, dopamine EC20 potentiation. potentiation, % at 10 µM. actives 0.036% (n = 360,000). AID 504651; in the data active means potentiation above about 30%; further: 0% is about no effect
D1 agonist = agonists of human D1 dopamine receptor | P21728 | HEK293 T-REx D1 cells, calcium flux, agonist mode | activation, % at 2 µM | actives 1% (n = 360,000) | AID 504660; further: 0% is about no effect
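Tetracycline-induced HEK293 TREx D1 cells, force-coupled to calcium signalling, were dye-loaded with a no-wash calcium kit. Compound was pin-added after a 10 s baseline. Fluorescence was read kinetically at 1 cycle/s for 180 s, with calcium rises flagged as agonism.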
* = called active by the depositor; / = not tested or not shown; ! = a repeat was not active. Sampled rows, rich in hits. Any-hit rate of the full collection: about 4.7%. Unless noted, no stated cut-off is given here; in the data, active means activation above about 30%; inactive means the rest.

SMILES	D1 antagonist	TRHR agonist	TRHR PAM	D1 PAM	D1 agonist
CCN(CC(=O)Nc1sc2c(c1C#N)CCCC2)Cc1nc2ccccc2c(=O)[nH]1	-12	0	-6	-2	-5
Cc1ccc(NC(=O)c2ccc3oc(=O)c(S(=O)(=O)c4ccccc4)cc3c2)cc1C	-2	0	-4	0	0
CC1(C)CC(=O)c2cc(OCC(=O)NCCCN3CCN(c4ccccc4F)CC3)ccc2O1	-81*	-1	4	-13	-2
O=C(Cn1ccn(-c2ccc(F)cc2)c(=O)c1=O)NCCc1ccccc1	0	0	-2	-3	1
C=CCn1c(SCC(=O)NC2CCCCC2)nnc1-c1ccccn1	-32*	0	0	-7	3
C=CCc1ccccc1OCCSc1nc2ccc([N+](=O)[O-])cc2s1	-13	1	-2	1	18
COc1ccc(Cl)cc1NC(=S)N1CCN(c2ccccn2)CC1	3	0	32*	-1	0
Cc1nnc(N2C(=O)C(O)=C(C(=O)c3ccco3)C2c2ccc(C(C)(C)C)cc2)s1 (centres undefined)	3	8	-2	-5	28
Cc1cccc(C)c1NC(=O)C1CCCN(S(=O)(=O)c2c(C)noc2/C=C/N(C)C)C1 (centres undefined)	-8	-1	-3	-4	-2
O=C(CSCc1ccc(Cl)cc1)Nc1ccccc1O	-8	0	3	0	5
Cc1cc2c(s1)c1cnn(Cc3cccc(F)c3)c(=O)c1n2C	5	-1	-4	1	0
O=C(Nc1ccc(Oc2ccccc2)cc1)C1CCN(S(=O)(=O)c2ccccc2)CC1	-15	0	4	-1	7
Cc1ccc(C)c(OCCC(=O)OCC(=O)NC(=O)NC2CCCC2)c1	-36*	0	-7	-5	6
O=C(/C=C/c1cn(CC(O)CN2CCCCC2)c2ccccc12)c1ccccc1 (centres undefined)	-50*	2	-1	-5	31*
COc1cccc(C(=O)Nc2cccc(OCc3cc(=O)n4cc(C)ccc4n3)c2)c1	-27	0	1	1	-1
COc1ccc(NC(=O)C2=C(C)Nc3nc(SCc4ccc(C)cc4C)nn3C2c2cccc(OC)c2OC)cc1 (centres undefined)	-5	0	-4	-1	2
CCCC/C(=N\NC(=O)c1ccc(Br)o1)c1ccccc1	-66*	0	-6	-4	1
COCCNC(=O)c1ccc(CN2CCC(Cc3ccccc3)CC2)cc1	-31*	1	7	-9	3
Fc1ccccc1Cc1noc(CN2CCN(C/C=C/c3ccccc3)CC2)n1	-53*	0	-5	4	1
O=C(NCc1ccccc1)c1ccc(NC(=O)c2nsc3ccccc23)cc1	-1	0	-2	-3	3
Cc1[nH]n(-c2ccccc2)c(=O)c1C=NC1CCCCCC1	2	0	0	1	3
Cc1cc(Br)cc(C)c1OCC(=O)NNC(=O)c1cccs1	-37*	0	-4	0	3
COc1ccc(OC)c(NC(=O)CCN2CCN(c3ccccc3OC)CC2)c1	-64*	0	5	0	3
Cc1cccc(NC(=O)N2CCC3(CC2)Oc2ccccc2C(=O)N3Cc2ccccc2F)c1C	4	1	4	1	1
Cc1ccc(Cl)cc1NC(=O)Nc1cccc(OCc2cc(=O)n3ccccc3n2)c1	-11	1	12	-2	1
SMILES	D1 antagonist	TRHR agonist	TRHR PAM	D1 PAM	D1 agonist
Cc1c(/C=N/n2cnnc2)c2ccccc2n1CCOc1ccc(Cl)cc1	-2	1	2	-3	2
COc1ccc(F)c(CN2CCC(CO)(Cc3cccc(C(F)(F)F)c3)CC2)c1	5	2	-3	-1	7
Cc1nnsc1NC(=O)OCc1ccc(C(C)(C)C)cc1	-32*	0	-6	-2	8
Cc1ccccc1-c1nc(CS(=O)(=O)CC(=O)N2CCOCC2)c(C)o1	3	0	10	-3	7
CC(C)(C)C(=O)N1CCN(c2ccc(NC(=O)c3ccc([N+](=O)[O-])o3)cc2)CC1	-8	-1	5	-8	48*
CN(C)C=Nc1ccccc1C1C=NNC1=O (centres undefined)	-34*	1	-6	-5	1
S=c1[nH]nc(Nc2cccc3ccccc23)s1	-33*	-2	-2	3	2
C/C(=N\N=C1\NC(=O)CC(C(=O)O)S1)c1ccc(F)cc1 (centres undefined)	2	0	2	-4	3
CC1(c2ccc(OC(F)F)cc2)NC(=O)N(CC(=O)N2CCN(C(=O)c3ccco3)CC2)C1=O (centres undefined)	-30*	0	-3	-1	2
Cc1c(Cl)cccc1NC(=O)N1CCC(CN2CCOCC2)CC1	-71*	0	-18	-6	-1
Cc1cc(OCC(=O)NC2CCCCC2)ccc1Cl	-1	0	0	-7	-1
C/C(=N\NC(=O)c1cc(C)oc1C)c1ccc2ccccc2c1	-42*	0	3	-1	4
C=CCN(CC(=O)NC1CCS(=O)(=O)C1)S(=O)(=O)c1ccccc1C(F)(F)F (centres undefined)	1	2	31*	-7	3
O=C(O)c1cccc2c3c([nH]c12)CCCC3	-30*	0	2	2	-3
Cc1nc2ccc(S(=O)(=O)NCC(=O)N3CCCCC3)cc2s1	-1	0	0	-3	1
Cc1ccc(-c2cc(C(=O)N3CCCCCC3)no2)cc1	-1	0	5	7	5
C1CCC(C(CC2CCCCN2)C2CCCCC2)CC1 (centres undefined)	67	2	26	13	136*
C[C@H](NC(=O)c1nc[nH]c1C(=O)NCc1ccccc1)c1ccccc1	-41*	1	-11	-4	1
Cn1c(SCC(=O)Nc2ccc(F)cc2)nnc1C1CC1	-1	1	-4	-6	1
CC(C)CC(=O)Nc1nnc(S(=O)(=O)N2CCc3ccccc32)s1	-46*!	0	7	-3	0
O=C(Nc1ccc(F)cc1)C(Sc1nc2ccccc2[nH]1)c1ccccc1 (centres undefined)	-42*	0	-3	-4	11
COc1cc(OC)c(NC(=O)CSc2cc(=O)n(C)c3ccc(Cl)cc23)cc1Cl	5	0	40*	5	0
CCc1ccc(OCCOCC(O)CN2CCN(Cc3ccc(Cl)cc3)CC2)cc1 (centres undefined)	-36*	1	4	-4	40*
CCN(c1ccccc1)S(=O)(=O)c1ccc(NC(=O)c2nc(S(C)(=O)=O)ncc2Cl)cc1	-34*	1	-1	-7	2
CC(=O)c1ccc(NC(=S)NCCc2cccc(Cl)c2)cc1	-37*	1	-1	-6	22
O=C(OCCN1C(=O)c2cccc3c(N4CCOCC4)ccc(c23)C1=O)c1ccc(Cl)cc1	-2	29	-2	0	93*

Source: PubChem BioAssay
